{
  "source": "PubChem BioAssay AID652042",
  "about": "(Broad Institute, 2013)",
  "note": "The whole screen tested about 1,100 compounds, of which about 350 (32%) were called active. How the calls were made is not given here. Only a sample is shown. A call without a number means that no potency is given here. Potency and affinity values are given separately.",
  "data": [
    {"assay": "viability loss in CEM21 cells – cell-based, CellTiter-Glo luminescence, cherry-picked, cytotoxicity control for viral fusion inhibitor project, dose response (AID 652042)", "details": "CellTiter-Glo ATP luminescence, 24 h; series mostly up to 35 µM", "values": [
      {"smiles": "C[C@H](CO)N1C[C@H](C)[C@H](CN(C)CC2CC2)Oc2ccc(NC(=O)Nc3ccc4c(c3)OCO4)cc2CC1=O", "activity change, negative = cytotoxicity": "inactive"},
      {"smiles": "C[C@H](CO)N1C[C@H](C)[C@H](CN(C)S(=O)(=O)c2ccccc2)Oc2ccc(NC(=O)Nc3ccccc3)cc2CC1=O", "activity change, negative = cytotoxicity": "inactive"},
      {"smiles": "COc1ccc(NC(=O)Nc2ccc3c(c2)CC(=O)N([C@@H](C)CO)C[C@H](C)[C@H](CN(C)S(=O)(=O)c2cccs2)O3)cc1", "activity change, negative = cytotoxicity": "inactive"},
      {"smiles": "C[C@H](CO)N1C[C@H](C)[C@H](CN(C)S(=O)(=O)c2ccc(Cl)cc2)Oc2ccc(NC(=O)Nc3ccc4c(c3)OCO4)cc2C1=O", "activity change, negative = cytotoxicity": "inactive"},
      {"smiles": "COc1ccc(S(=O)(=O)Nc2ccc3c(c2)CC(=O)N([C@H](C)CO)C[C@H](C)[C@H](CN(C)S(=O)(=O)c2ccc(F)cc2)O3)cc1", "activity change, negative = cytotoxicity": "inactive"},
      {"smiles": "CC(C)NC(=O)Nc1ccc2c(c1)CC(=O)N([C@H](C)CO)C[C@H](C)[C@H](CN(C)S(=O)(=O)c1cccs1)O2", "activity change, negative = cytotoxicity": "inactive"},
      {"smiles": "C[C@H]1CN([C@@H](C)CO)C(=O)c2cc(NC(=O)Nc3ccc4c(c3)OCO4)ccc2O[C@H]1CN(C)S(=O)(=O)c1ccc(F)cc1", "activity change, negative = cytotoxicity": "inactive"},
      {"smiles": "COc1ccc(CN(C)C[C@@H]2Oc3ccc(NC(=O)Nc4ccc(OC)cc4)cc3C(=O)N([C@H](C)CO)C[C@@H]2C)cc1", "activity change, negative = cytotoxicity": "inactive"},
      {"smiles": "COc1ccc(Cl)cc1CC1(C)C(=O)Nc2ccc(S(=O)(=O)NC3CCCCC3)cc21", "note": "(centres undefined)", "activity change, negative = cytotoxicity": "inactive"},
      {"smiles": "O=C(c1ccccc1)N1CCC(c2nc(-c3ccc(S(=O)(=O)NCC4CCCO4)cc3)no2)CC1", "note": "(centres undefined)", "activity change, negative = cytotoxicity": "inactive"},
      {"smiles": "CC1CCN(C(=O)c2ncn3c2C(=O)N[C@H](C)C3)CC1", "activity change, negative = cytotoxicity": "inactive"},
      {"smiles": "O=C(Nc1ccc2c(c1)CCC2)C1CCN(c2c3c(nc4ncnn24)CCC3)CC1", "activity change, negative = cytotoxicity": "inactive"},
      {"smiles": "Cc1nc2ncnn2c(N2CCCC(C(=O)Nc3ccc4c(c3)CCC4)C2)c1C", "note": "(centres undefined)", "activity change, negative = cytotoxicity": "inactive"},
      {"smiles": "Oc1ccc(CNc2ccccc2F)c2cccnc12", "activity change, negative = cytotoxicity": "inactive"},
      {"smiles": "N#C/C(=N\\Nc1ccc(Cl)cc1)C(=O)c1ccccc1", "activity change, negative = cytotoxicity": "inactive"},
      {"smiles": "NC(=S)c1ccc(OCCCc2ccccc2)cc1", "activity change, negative = cytotoxicity": "inactive"},
      {"smiles": "O=C1c2cccc(OCc3ccc(F)cc3)c2CCN1Cc1ccccc1", "activity change, negative = cytotoxicity": "inactive"},
      {"smiles": "C[C@@]12C(=O)N(CCc3c[nH]c4ccccc34)CC(=O)N1[C@H]1c3ccccc3OC[C@@H]1[C@@H]2c1ccccc1", "activity change, negative = cytotoxicity": "inactive"},
      {"smiles": "C[C@@]12C(=O)N(CC3CCCO3)CC(=O)N1[C@H]1c3cc(Cl)ccc3OC[C@@H]1[C@@H]2c1ccccc1", "note": "(some centres undefined)", "activity change, negative = cytotoxicity": "inactive"},
      {"smiles": "COC(=O)CCn1nnc(-c2ccc(C(C)C)cc2)n1", "activity change, negative = cytotoxicity": "inactive"},
      {"smiles": "COCC(=O)Nc1ccc2c(c1)C(=O)N(C)[C@H]1CC[C@H](CC(=O)NC3CCCC3)O[C@H]1CO2", "activity change, negative = cytotoxicity": "inactive"},
      {"smiles": "CC1=CC(C)(C)N(C(=O)c2ccccc2)c2ccc(C)cc21", "activity change, negative = cytotoxicity": "inactive"},
      {"smiles": "COCC(=O)Nc1ccc2c(c1)C(=O)N(C)C[C@@H](OC)[C@@H](C)CN(C)[C@H](C)CO2", "activity change, negative = cytotoxicity": "inactive"},
      {"smiles": "CCOC1=C2[C@@H](CN(S(=O)(=O)c3ccccc3C)[C@H]2c2ccc(Cl)cc2)[C@H]2C(=O)NC(=O)[C@H]2C1", "activity change, negative = cytotoxicity": "inactive"},
      {"smiles": "Cc1sc2ncnc(N3CCC(C(=O)Nc4cc(S(C)(=O)=O)ccc4Cl)CC3)c2c1C", "activity change, negative = cytotoxicity": "inactive"},
      {"smiles": "COC(=O)C1=C(C)N(CC2CC2)C(=O)N[C@H]1c1ccc(Br)cc1", "activity change, negative = cytotoxicity": "inactive"},
      {"smiles": "O=C(NCc1ccco1)c1ccc(Cn2c(=O)c3sccc3n(Cc3cccc(F)c3)c2=O)cc1", "activity change, negative = cytotoxicity": "inactive"},
      {"smiles": "CC[C@@]1(C(=O)OC)N[C@H](CN(C)C(=O)COc2ccccc2)[C@@H]2C(=O)N(Cc3ccccc3)C(=O)[C@@H]21", "activity change, negative = cytotoxicity": "inactive"},
      {"smiles": "C[C@H]1CN([C@@H](C)CO)C(=O)Cc2cc(N(C)C)ccc2O[C@H]1CN(C)Cc1ccc(Cl)c(Cl)c1", "activity change, negative = cytotoxicity": "inactive"},
      {"smiles": "C[C@@H]1CN([C@@H](C)CO)C(=O)c2cc(C3=CCCC3)cnc2O[C@@H]1CN(C)Cc1ccc(C(=O)O)cc1", "activity change, negative = cytotoxicity": "inactive"},
      {"smiles": "O=C(NCc1ccccc1)c1ccc(C(=O)NCc2ccccc2)cc1", "activity change, negative = cytotoxicity": "inactive"},
      {"smiles": "C=C(C)c1cccc(C(C)(C)NC(=O)Nc2ccc(Cl)cn2)c1", "activity change, negative = cytotoxicity": "inactive"},
      {"smiles": "Cc1ncccc1C(=O)N1CCCC(C(=O)c2ccc3c4c(cccc24)CC3)C1", "note": "(centres undefined)", "activity change, negative = cytotoxicity": "inactive"},
      {"smiles": "CCOc1ccc(N(C)S(=O)(=O)c2cc(-c3cc(C)no3)ccc2C(C)C)cc1", "activity change, negative = cytotoxicity": "inactive"},
      {"smiles": "Cc1ccc(NC(=O)c2ccc(CN3CCc4ccccc4C3)cc2)cc1", "activity change, negative = cytotoxicity": "inactive"},
      {"smiles": "COc1ccc(NC(=O)c2ccc(Cl)c(S(=O)(=O)N3CCc4ccccc4C3)c2)cn1", "activity change, negative = cytotoxicity": "inactive"},
      {"smiles": "Cc1ccc2c(c1)c1c3n2CCN(CCC#N)C3CCC1", "note": "(centres undefined)", "activity change, negative = cytotoxicity": "inactive"},
      {"smiles": "CC(CCc1ccco1)NC(=O)CCc1nnc2ccc(NCc3ccccc3Cl)nn12", "note": "(centres undefined)", "activity change, negative = cytotoxicity": "inactive"},
      {"smiles": "Cc1ccc(S(=O)(=O)N2CCC(=O)N(CCOC(=O)Nc3cccc(Cl)c3)CC2)cc1", "activity change, negative = cytotoxicity": "inactive"},
      {"smiles": "COc1ccccc1Oc1ccc(S(=O)(=O)NCc2ccccn2)cc1", "activity change, negative = cytotoxicity": "inactive"},
      {"smiles": "COc1ccc(C)cc1NC(=O)CCNS(=O)(=O)c1ccc2c(c1)CC(C)N2C(C)=O", "note": "(centres undefined)", "activity change, negative = cytotoxicity": "inactive"},
      {"smiles": "O=C(C[C@H]1C[C@@H]2c3cc(NC(=O)C4CCOCC4)ccc3O[C@@H]2[C@@H](CO)O1)NCc1ccccc1F", "activity change, negative = cytotoxicity": "inactive"},
      {"smiles": "CC(C)CCN(N=O)[C@@H](Cc1ccccc1)CN(N=O)[C@@H](Cc1ccccc1)CN(C)N=O", "activity change, negative = cytotoxicity": "inactive"},
      {"smiles": "COc1ccc(-c2cc(=O)oc3c(C)c(O)ccc23)cc1", "activity change, negative = cytotoxicity": "inactive"},
      {"smiles": "O=C(NCCc1ccccc1)c1ccc2c(c1)OCCO2", "activity change, negative = cytotoxicity": "inactive"},
      {"smiles": "C=C1CCN([C@@H](Cc2ccccc2)C(=O)NCCC(C)C)S(=O)(=O)c2ccccc21", "activity change, negative = cytotoxicity": "inactive"},
      {"smiles": "CSCCC(NS(=O)(=O)c1ccc2c(c1)oc(=O)n2C)C(=O)NC1CCCc2ccccc21", "note": "(centres undefined)", "activity change, negative = cytotoxicity": "inactive"},
      {"smiles": "CC(=O)c1ccc([C@H]2C[C@@]34CN(C(=O)OC(C)(C)C)S(=O)(=O)[C@H]3C[C@H]2O4)cc1", "activity change, negative = cytotoxicity": "inactive"},
      {"smiles": "CN(C)CC(=O)Nc1ccc2c(c1)[C@H]1C[C@@H](CC(=O)NCCc3ccccc3)O[C@H](CO)[C@H]1O2", "activity change, negative = cytotoxicity": "inactive"},
      {"smiles": "O=C(Nc1cccc(C(=O)O)c1)Nc1ccc2c(c1)OCO2", "activity change, negative = cytotoxicity": "inactive"},
      {"smiles": "COc1ccc(NC(=O)C2CCCN2S(=O)(=O)c2ccc3c(c2)CCC(=O)N3)cc1Cl", "note": "(centres undefined)", "activity change, negative = cytotoxicity": "inactive"},
      {"smiles": "O=C(COc1ccc(-n2cnnn2)cc1)Nc1ccc(F)c(F)c1", "activity change, negative = cytotoxicity": "inactive"},
      {"smiles": "Cn1cccc1C(=O)OCC(=O)NCCc1ccc(S(N)(=O)=O)cc1", "activity change, negative = cytotoxicity": "inactive"},
      {"smiles": "Cc1cc2c3c(c1)C1(SCC(=O)N1c1ccc(F)cc1)C(=O)N3C(C)(C)CC2C", "note": "(centres undefined)", "activity change, negative = cytotoxicity": "inactive"}
    ]}
  ]
}
